The assay concerns P. falciparum stage V gametocytes. More on the design: BacTiter-Glo ATP luminescence viability of purified stage V gametocytes in 384-well plates, per cent inhibition versus DMSO. To be noted: 48 h, 5 µM, inhibitor.

Structures are written as SMILES. Where two headings read alike, the source gives them in different places. Out of some 13,000 compounds screened, about 3,200 (25%) showed an effect of 50% or more. This is one part of the list.

In general, % Inhibition refers to the change of the read-out against control, counted positive when it falls. Regarding `COc1ccc(Nc2nc(N/N=C/c3ccc(-c4ccc([N+](=O)[O-])cc4)o3)nc(Nc3ccccc3)n2)cc1` [TCMDC-124187], the “% Inhibition” value is 17.9%.

For the molecule `Cn1nccc1C(=O)NCCNCc1cccc(-c2ccc(-c3nc4cc(C(F)(F)F)ccc4[nH]3)cc2)c1.O=C(O)C(F)(F)F` [TCMDC-133014], the “% Inhibition” value was -13.72%.

Regarding `COc1ccc2nccc([C@@H](O)CN3CCC(NCCOc4cccc(F)c4F)CC3)c2c1` [TCMDC-140644], the “% Inhibition” value is on record as 24.45%.

For the molecule `Cc1ccc2nc(C)cc(N/N=C/c3cccc([N+](=O)[O-])c3)c2c1` [TCMDC-142069], the “% Inhibition” value is 66.26%.

`CC(C)C[C@@H](/C=N/N1CCOC1=O)NC(=O)[C@H](CC(C)C)NC(=O)c1ccc(OCCN2CCOCC2)cc1` [TCMDC-136170]: the “% Inhibition” value worked out at -12.99%.

Turning to `Fc1ccc2nc(-c3cccc(-c4cccc(CN5CCN(c6ccncc6)CC5)c4)c3)[nH]c2c1` [TCMDC-132922], the “% Inhibition” value is recorded as 104.6%.

Turning to `CN(C)c1ccc(CN2CCC(NC(=O)c3ccc(-c4cccc(Cl)c4)s3)CC2)cc1` [TCMDC-134329], the “% Inhibition” value is -64.24%.

As for `CC(CO)(CO)NCc1cc2ccc3ccsc3c2c2ccccc12` [TCMDC-137753], the “% Inhibition” value was 1.403%.

Consider `CNC(=S)NN=C(C)c1ccccn1` [TCMDC-123475], for which the “% Inhibition” value came to 90.46%.

In the case of `CC(=O)Nc1ccc(OCCCCN(Cc2ccccc2C(F)(F)F)c2ccc(C#N)c(C(F)(F)F)c2)c(Cl)c1` [TCMDC-132787], the “% Inhibition” value worked out at 69.01%.

For `COc1ccc(-c2ccc(NC(=O)c3ccc(C#N)cc3)cc2)cc1CN1CCCC1` [TCMDC-132519], the “% Inhibition” value is given as 46.41%.

As for `CC(CN1CCN(C)CC1)C(=O)Nc1ccc(-c2ccc(-c3nc4ccc(F)cc4[nH]3)cc2)cc1` (stereo not drawn) [TCMDC-136777], the “% Inhibition” value was determined as 4.283%.

For the molecule `O=C(Nc1ccc([N+](=O)[O-])cc1)Nc1nc2ccc(Cl)cc2s1` [TCMDC-123703], the “% Inhibition” value was 38.6%.

For `Oc1ccc(CCNc2nc(N/N=C/C=C/c3ccc(Cl)cc3)nc(N3CCNCC3)n2)cc1` [TCMDC-138545], the “% Inhibition” value is listed as -5.801%.

For the molecule `CN(C)C1CCN(CC#Cc2cc3ncnc(Nc4ccc(OCc5cccc(F)c5)c(Cl)c4)c3s2)CC1` [TCMDC-138804], the “% Inhibition” value is reported as 11.68%.

Consider `COc1cc2nc(N3CCC(CNC(=O)c4cccc5cccnc45)CC3)nc(N)c2cc1OC` [TCMDC-138181], for which the “% Inhibition” value stood at 14.63%.

For the molecule `O=C(Nc1ccc(N2CCNCC2)nc1)c1oc(-c2ccccc2)nc1C(F)(F)F` [TCMDC-135131], the “% Inhibition” value is 3.26%.

With `Cc1cccc2nc(-c3cccc(-c4cccc(CNCCc5ccncc5)c4)c3)[nH]c12.O=C(O)C(F)(F)F` [TCMDC-132844], the “% Inhibition” value is on record as 3.347%.

For the molecule `CCCC(C)Nc1nc(C)cc(N[C@@H](CC(C)C)C(=O)Nc2ccc(OC)cc2)n1` (stereo partly drawn) [TCMDC-134896], the “% Inhibition” value is -21.51%.

On to `O=C(O)C(F)(F)F.O=C1CCCN1CCCNCc1ccc(-c2ccc(-c3nc4cc(F)ccc4[nH]3)cc2)cc1` [TCMDC-132759], for which the “% Inhibition” value was -31.18%.

Take `Cc1cc(NC(=O)NCCN2CCC(NS(=O)(=O)c3cccc(Br)c3)C2)c2ccccc2n1` (stereo not drawn) [TCMDC-136138]: the “% Inhibition” value is on record as 15.89%.

For `Cc1ccc(N2C(=O)C3C(C2=O)C2(c4ccccc4)C(=O)C3(c3ccccc3)C(c3ccccc3)=C2c2ccccc2)cc1` (stereo not drawn) [TCMDC-124241], the “% Inhibition” value is recorded as -3.804%.

For the molecule `CN1CCCC(CN2CCN(Cc3ccc(-c4ccc(-c5nc6ccccc6[nH]5)s4)cc3)CC2)C1` (stereo not drawn) [TCMDC-133889], the “% Inhibition” value stood at 85.26%.

For the molecule `CCOc1ncccc1CN1CCC(N2CCc3cc(NC(=O)c4cc(C)on4)ccc32)C1` (stereo not drawn) [TCMDC-135086], the “% Inhibition” value came to -27.43%.

Take `S=C(NCCc1ccc(Cl)cc1)NC1CCC(CN2CCC(c3c[nH]c4ccccc34)CC2)CC1` (stereo not drawn) [TCMDC-140183]: the “% Inhibition” value (% Inhibition) was determined as 98.47%.

As for `S=C(NCCc1ccc(Cl)cc1)NC1CCC(CN2CCC(c3c[nH]c4ccccc34)CC2)CC1` (stereo not drawn) [TCMDC-140201], for the setting “% Inhibition”, the “% Inhibition” value was 56.68%.

In the case of `O=C(NC(=O)c1ccccc1O)c1ccccc1O` [TCMDC-125868], the “% Inhibition” value is given as 4.896%.

As for `CCN1CCN(c2ccc(Nc3c4ccccc4nc4ccccc34)cc2)CC1` [TCMDC-124255], the “% Inhibition” value worked out at 96.72%.

Regarding `COc1ccc(OC)c(C(O)CNC(C)C)c1` (stereo not drawn) [TCMDC-124281], the “% Inhibition” value is recorded as 22.77%.

Regarding `O=C(NC1CCN(Cc2ccccc2)CC1)c1cccc(-c2cc3cc(Cl)c(Cl)cc3[nH]2)c1` [TCMDC-141290], the “% Inhibition” value is -1.614%.

For `CCCCCCc1cnc2nc(N)nc(N)c2c1C` [TCMDC-138065], the “% Inhibition” value worked out at 8.256%.

Consider `CCCOc1c(CCNCCCCNCCc2ccc3ccccc3c2OCCC)ccc2ccccc12` [TCMDC-137950], for which the “% Inhibition” value came to 113.4%.

As for `Cc1ccc(-c2nnc(Nc3ccc(OCC(N)=O)cc3)c3ccccc23)cc1S(=O)(=O)NCC1CCCO1` (stereo not drawn) [TCMDC-125617], the “% Inhibition” value is -6.517%.

Take `Cc1nc(C(C)Nc2nncc(-c3ccc(Cl)cc3)n2)cs1` (stereo not drawn) [TCMDC-124636]: the “% Inhibition” value turned out to be -29.02%.

As for `c1ccc(COc2ccc(COc3ccc(Cn4ccnc4)cc3)cc2)cc1` [TCMDC-136714], the “% Inhibition” value was 11.69%.

With `COc1ccc(NC(=O)[C@H](Cc2ccccc2)Nc2cc(C)nc(NCc3ccccc3C)n2)cc1` [TCMDC-134904], the “% Inhibition” value turned out to be -26.59%.

Take `Cc1nc(N)nc(N)c1C#CC1CCCC1` [TCMDC-137728]: the “% Inhibition” value came to 11.69%.

As for `COc1cc2nc(N3CCC(CNC(=O)c4cccc5cc[nH]c45)CC3)nc(N)c2cc1OC` [TCMDC-138184], the “% Inhibition” value came out at 101.1%.

`Cc1cc(C(=O)Nc2ccc3c(c2)CCN3C2CCN(Cc3ccc(F)cc3Cl)C2)no1` (stereo not drawn) [TCMDC-135081]: the “% Inhibition” value was 2.936%.

For `COc1ccc2nccc([C@@H](O)CN3CCC(NCc4cc5c(F)ccc(F)c5[nH]4)CC3)c2c1` [TCMDC-140739], the “% Inhibition” value is listed as -16.25%.

In the case of `CN1CCC(c2c[nH]c3ccc(NC(=O)Nc4ccc(-c5ccncc5)c(Cl)c4Cl)cc23)CC1` [TCMDC-139179], the “% Inhibition” value is on record as -11.47%.

On to `CO/C(=C\C=C\c1cc2cc(Cl)c(Cl)cc2[nH]1)C(=O)NC1CCN(CCNc2ccccc2)CC1` [TCMDC-139535], for which the “% Inhibition” value is -22.32%.

For the molecule `COc1ccc(Nc2nccc(-c3ccc4ccnc(NCCCCN)c4c3)n2)cc1` [TCMDC-136642], the “% Inhibition” value was found to be 94.8%.

`COc1cc([N+](=O)[O-])ccc1NC(=O)Nc1ccc(OC(F)(F)F)cc1` [TCMDC-125388]: the “% Inhibition” value is reported as 60.01%.

With `Cl.NC(=O)c1cnc2cc(-c3ccoc3)ccc2c1Nc1ccc(NC(=O)Nc2ccccc2Cl)cc1` [TCMDC-135442], the “% Inhibition” value is 70.72%.

On to `O=C1COC2(CN1C1CCN(Cc3ccc(O)cc3Cl)C1)c1ccccc1-c1ccccc12` (stereo not drawn) [TCMDC-136341], for which the “% Inhibition” value came out at 24.28%.

As for `Cc1nc(Nc2ccc(C)c(Cl)c2)c2c(C)noc2n1` [TCMDC-125162], the “% Inhibition” value is reported as 15.95%.

With `CCc1c[nH]c2c(N3CCCC3=O)cc(C(=O)N[C@@H](Cc3ccccc3)[C@H](O)CNC(C)(C)c3cccc(C(F)(F)F)c3)cc12` [TCMDC-134402], the “% Inhibition” value worked out at 2.989%.

Take `CC(C)CN(Cc1c(O)ccc2[nH]c(-c3ccc(F)cc3F)nc12)CC(C)C` [TCMDC-136358]: the “% Inhibition” value was -65.39%.

In the case of `Cc1sc(N2CCN(C)CC2)nc1C(=O)Nc1ccc(F)cc1C(F)(F)F` [TCMDC-134302], the “% Inhibition” value turned out to be -2.511%.

Regarding `Cc1cccc2nc(-c3ccc(-c4ccc(NC(=O)NCc5cccc(F)c5)cc4)s3)[nH]c12` [TCMDC-133286], the “% Inhibition” value is listed as 5.156%.

With `O=C(C=Cc1ccc(Br)cc1)NC1CCC(CN2CCC(c3c[nH]c4ccccc34)CC2)CC1` (stereo not drawn) [TCMDC-139948], the “% Inhibition” value is 31.75%.

Consider `N#Cc1ccccc1C(=O)N(Cc1cncn1Cc1cccc(F)c1)CC1CC1` [TCMDC-132459], for which the “% Inhibition” value is listed as -1.299%.

Consider `O=C(NC1CCN(Cc2ccccc2)C1)c1ccc(Nc2ccc(Br)cc2)nc1` (stereo not drawn) [TCMDC-133798], for which the “% Inhibition” value is -17.8%.

For the molecule `CS(=O)(=O)Nc1ccc2c(C3CCN(CC4CCN(C(=O)/C=C/c5ccc(Cl)c(Cl)c5)CC4)CC3)c[nH]c2c1` [TCMDC-139959], the “% Inhibition” value came to -60.99%.

For `O=C(Nc1cccc(C(F)(F)F)c1)NC1CCN(c2ccnc3ccccc23)C1` (stereo not drawn) [TCMDC-133579], the “% Inhibition” value is listed as -23.57%.

On to `Cc1cccc(CNc2nc(C)cc(N[C@@H](Cc3ccccc3)C(=O)NCCc3ccccc3)n2)c1` [TCMDC-134889], for which the “% Inhibition” value is on record as -24.79%.

With `COc1ccc(C(=O)NC(c2ccc(Cl)cc2Cl)c2cc(Cl)c3cccnc3c2O)cc1` (stereo not drawn) [TCMDC-125549], the “% Inhibition” value turned out to be 15.16%.

Consider `NC1CCN(Cc2ccc(-c3ccc(-c4nc5ccc(F)cc5[nH]4)s3)cc2)C1` (stereo not drawn) [TCMDC-133854], for which the “% Inhibition” value turned out to be 66.76%.

For the molecule `CC[C@H]1CN2CC[C@H]1C[C@H]2[C@H](O)c1ccnc2ccc(O)cc12` [TCMDC-131425], the “% Inhibition” value was 22.33%.

`CN(C)CCCN1CCN(Cc2ccc(-c3ccc(-c4nc5ccccc5[nH]4)s3)cc2)CC1` [TCMDC-136769]: the “% Inhibition” value stood at 73.2%.

Take `COc1ccc(CNCc2cccc(-c3ccc(-c4nc5ccccc5[nH]4)s3)c2)cc1.O=C(O)C(F)(F)F` [TCMDC-132733]: the “% Inhibition” value is 7.28%.

As to `Cc1noc(-c2cccs2)c1C(=O)NC(C)c1cccc2ccccc12` (stereo not drawn) [TCMDC-124788], the “% Inhibition” value is -15.69%.

As for `Cc1ccc(-n2[nH]c(C)c(N=Nc3cccc(-c4cccc(NC(=O)OC(C)(C)C)c4)c3O)c2=O)cc1C` [TCMDC-141045], the “% Inhibition” value came to 81.95%.

With `CCc1cn2c3c(cc(C(=O)N[C@@H](Cc4cc(F)cc(F)c4)[C@H](O)CNC4CCCCC4)cc13)N(C)S(=O)(=O)CC2` [TCMDC-135672], the “% Inhibition” value is recorded as 90.03%.

Consider `CC[C@H]1CN2CC[C@H]1C[C@H]2[C@H](O)c1cc(-c2cccc(Cl)c2)nc2ccc(OC)cc12` [TCMDC-141215], for which the “% Inhibition” value stood at 86%.

`CNS(=O)(=O)Cc1ccc(Nc2nccc(Nc3cccc4c3cnn4C(=O)Nc3ccccc3)n2)cc1` [TCMDC-136315]: the “% Inhibition” value was 19.26%.

As to `COc1ccc(S(=O)(=O)NC2CCN(c3ccc(C(F)(F)F)cc3NC(=O)OCC(C)C)CC2)cc1` [TCMDC-134275], the “% Inhibition” value turned out to be 14.87%.

Turning to `O=C(C=Cc1ccc(Cl)c(Cl)c1)NCCCCCN1CCC(CCCNS(=O)(=O)c2ccc(Br)cc2)CC1` [TCMDC-139590], the “% Inhibition” value was found to be 106.1%.

Regarding `CCC[C@@H]([C@@H](CC1CCCCC1)C(=O)N[C@@H](CCOC(=O)NCC)C(=O)Nc1nccs1)N(O)C=O` [TCMDC-138145], the “% Inhibition” value is reported as 41.2%.

In the case of `CN(C)CCN(Cc1ccccc1-c1ccc(CNCCc2ccccc2)cc1)C(=O)c1ccccc1` [TCMDC-140532], the “% Inhibition” value is 112.9%.

As for `COc1ccccc1C(=O)C1CCCN(C(=O)c2ccccc2C(F)(F)F)C1` (stereo not drawn) [TCMDC-124693], the “% Inhibition” value was -57%.

For `CC(=O)Oc1cc(C)ccc1C1CCN(CCCCNC(=O)c2ccc(-c3ccc(C(F)(F)F)cc3)cc2)CC1` [TCMDC-138626], the “% Inhibition” value is 28.6%.

Turning to `COc1ccc(-n2cc(C(=O)c3cc(Br)ccc3O)cc(C#N)c2=O)cc1Cl` [TCMDC-124524], the “% Inhibition” value was 13.45%.

`CCC(C)NS(=O)(=O)c1ccc2nc(Nc3ccc(C)cc3)n(C(C)C(C)(C)C)c2c1` (stereo not drawn) [TCMDC-136230]: the “% Inhibition” value is -32.2%.
